Assay results published in PubChem BioAssay AID743143 (Broad Institute, 2013).
Measured potencies and affinities stand elsewhere. Unmarked numbers belong to inactive results.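 Rule for the calls: active = falling signal curve whose fitted half-maximal dose lies at or below the top valid tested dose; inconclusive = flat fit showing 30 to 70% loss, or poor fit; inactive = rising signal, flat within 30%, or half-maximal dose above top.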

Test: HepG2 cell cytotoxicity, dose response, cytotoxicity control, ATP luminescence, dry powder, Set4 (AID 743143)
Conditions: HepG2 viability, CellTiter-Glo ATP luminescence, 72 h; series mostly up to 26 µM; activity change, negative = cytotoxicity: at the top concentration

Row | SMILES | activity change, negative = cytotoxicity
1 | Cc1cccc(C(=O)NCCC(=O)NC2CCCc3ccccc32)c1 (configuration not stated) | 10.8%
2 | O=C(CNC(=O)c1ccc(Cl)cc1)N[C@@H]1CCCc2ccccc21 | 1.92%
3 | CC(NC(=O)C1CCCN(C(=O)c2ccc(Cl)cc2)C1)c1ccccc1 (configuration not stated) | 1.33%
4 | CC(C)(C)OC(=O)NCCC(=O)N[C@H]1CCCc2ccccc21 | -10%
5 | O=C(CCNC(=O)c1cccc(Cl)c1)N[C@@H]1CCCc2ccccc21 | 0.415%
6 | COc1ccccc1C(=O)NCCC(=O)NC1CCCc2ccccc21 (configuration not stated) | 15.7%
7 | O=C(NC1CCc2ccccc21)C1CCCN(C(=O)c2ccc(Cl)cc2)C1 (configuration not stated) | -6.73%
8 | CC(NC(=O)CCNC(=O)c1ccc(Cl)cc1)c1ccc2c(c1)OCO2 (configuration not stated) | 1.46%
9 | COc1ccccc1C(C)NC(=O)CCNC(=O)c1ccc(Cl)cc1 (configuration not stated) | 17.3%
10 | O=C(CCNC(=O)c1ccccc1Cl)NC1CCCc2ccccc21 (configuration not stated) | -8.4%
11 | N#Cc1ccc(C(=O)NCCC(=O)N[C@@H]2CCCc3ccccc32)cc1 | -2.19%
12 | O=C(CCNC(=O)c1ccc(OC(F)(F)F)cc1)N[C@@H]1CCCc2ccccc21 | -18.2%
13 | O=C(Cc1ccc(Cl)cc1)NCCC(=O)N[C@@H]1CCCc2ccccc21 | 7.64%
14 | O=C(CCNC(=O)c1ccc(Cl)cc1)NC1CCCCC1 | 8.22%
15 | C[C@@H](NC(=O)CCNC(=O)c1ccc(Cl)cc1)c1ccccc1 | -1.89%
16 | O=C(CCNC(=O)c1ccc(Cl)cc1)NC1CCCc2ccccc21 (configuration not stated) | -25.1%
17 | O=C(CCNC(=O)c1ccc(Cl)cc1)N[C@@H]1CCCc2ccccc21 | -3.06%
18 | O=C(CNC(=O)c1ccc(OC(F)(F)F)cc1)N[C@@H]1CCCc2ccccc21 | 11.1%
19 | O=C(CNC(=O)c1ccc(C(F)(F)F)cc1)N[C@@H]1CCCc2ccccc21 | 18.8%
20 | CC(C)(C)OC(=O)NCCC(=O)N[C@@H]1CCCc2ccccc21 | 30.2%
21 | CC(c1ccccc1)N(C)C(=O)CCNC(=O)c1ccc(Cl)cc1 (configuration not stated) | 20.6%
22 | O=C(CCCNC(=O)c1ccc(C(F)(F)F)cc1)N[C@@H]1CCCc2ccccc21 | -4.36%
